Data taken from PubChem BioAssay (NCI).
The panel holds about 83,000 compounds, 20% with a hit somewhere; the sample as a whole holds those more often.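 Negative percent growth values reflect cell death: -40 means 40% of the cells present at the start died, and -100 means all died.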 Active and inactive are the calls of the source. Rule for the calls: active = growth percent below 10; inactive = the rest.

These molecules were tested on CAKI-1 renal (assay: NCI-60 one-dose screen, 48 h (100 = growth as untreated, 0 = no growth, -100 = all killed)). Conditions: 10 µM unless noted.

SMILES | growth
COC(=O)Cc1cc(COC(C)=O)ccc1C | 116% (inactive)
Cc1ccc(/C=N/NC(N)=S)s1 | 92% (inactive)
Cc1cc(=O)n(Nc2ccccc2)c(O)c1C#N | 92.5% (inactive)
CN(C)c1ccc(O)c2c1CC1CC3C(N(C)C)C(=O)C(C(N)=O)=C(O)C3(O)C(=O)C1=C2O (stereo not drawn) | -3.07% (active)
C/C(=N\N=C(/C)c1cccc([N+](=O)[O-])c1)c1cccc([N+](=O)[O-])c1 | 99.5% (inactive)
CC(=O)c1ccc(C)cc1 | 109% (inactive)
O=C1Nc2ccccc2/C1=C\c1ccccc1O | 88.6% (inactive)
CCOC(=O)Nc1nccs1 | 103% (inactive)
CCNC(=O)Oc1ccc[nH]c1=O | 95.1% (inactive)
Cc1nc(C)c(C(=O)O)cc1C(=O)O | 100% (inactive)
CC(CO)(CO)C(=O)O | 99% (inactive)
CCOC(=O)CNC | 94.6% (inactive)
CC(c1ccccc1)N(C)C (stereo not drawn) | 96.5% (inactive)
COC1CC(OC(=O)c2ccc([N+](=O)[O-])cc2)C(COC(=O)c2ccc([N+](=O)[O-])cc2)O1 (stereo not drawn) | 94% (inactive)
Nc1cccc2cccc(O)c12 | 101% (inactive)
CC(CCC#N)(CCC#N)C(=O)c1ccccc1 | 112% (inactive)
NS(=O)(=O)c1cc(=O)[nH]c(=O)[nH]1 | 111% (inactive)

SMILES | growth
COc1ccc2c(Cl)cc(NC(=O)Nc3c(C)cccc3C)nc2c1 | 11.1% (inactive)
CC(=O)c1cccc(O)c1 | 97.9% (inactive)
Cc1nc(O)cc(=O)[nH]1 | 109% (inactive)
Cc1ccc(C)c2c1CCC2=O | 95.9% (inactive)
O=C(OC1CCCC1)c1ccccc1Cl | 101% (inactive)
CC(C)c1ccc(C(=O)OCCCl)cc1 | 383% (inactive)
CCCCNC(=O)c1ccc(OCC)cc1 | 100% (inactive)
N#Cc1ccc(OC(=O)Nc2cc(Cl)cc(Cl)c2)cc1 | -27.5% [100 µM] (active)
CCOC(=O)C(C#N)=C1CCN(C)CC1 | 92.4% (inactive)
COC(CCCl)c1ccc(Cl)cc1 (stereo not drawn) | 101% (inactive)
CCOc1ccc(C(=O)NCC(C)C)cc1 | 101% (inactive)
COc1ccc(C2CCCCC2=O)cc1 (stereo not drawn) | 105% (inactive)
O=S(=O)(c1ccc(NC(=S)NCc2cccnc2)cc1)N1CCCCC1 | 29.1% (inactive)
Cc1ccc(NC(=O)c2ccccc2Cl)cc1 | 107% (inactive)
CCCCCCCCNC(=O)C(C)C | 99.1% (inactive)
N#C/C(=C\c1ccc2c(c1)OCO2)c1ccccc1 | 58.9% (inactive)
